According to PubChem BioAssay AID720517 (National Center for Advancing Translational Sciences (NCATS), 2013):
Records with an inconclusive call do not appear. Unmarked numbers belong to inactive results. Activity calls are given as the source filed them. The call rests on the fitted dose curve; in most records, active means well fitted activation curve with a large enough effect; inconclusive means small, poorly fitted or top-dose-only effect; inactive means flat fitted curve, though single readings scatter.

Assay: qHTS for Inhibitors of Cell Surface uPA Generation: FP59 Counterscreen for Cherry-picked Compounds; on activity (protection from FP59): 0% is about no effect
Settings: FP59 anthrax toxin cytotoxicity counterscreen, cells; series mostly up to 115 µM; activity (protection from FP59): at the top concentration
Potency means the concentration at half of the fitted maximal effect.

Q: Which “activity (protection from FP59)” value does the source give for `Cc1ccc(C23CC4CC(CC(C(=O)NN)(C4)C2)C3)cc1` here?
A: -1.25%

Q: For `Cc1ccc2nc(-c3ccncc3)cc(C(=O)NCCc3ccc(F)cc3)c2c1`, which “activity (protection from FP59)” value is on record?
A: -1.48%

Q: Which “activity (protection from FP59)” value does the source give for `COC(=O)Cc1c(C)c2ccc(OCC(=O)N3CCCC(C)C3)c(C)c2oc1=O` (centres undefined) here?
A: -1.33%

Q: For `O=C(Cc1ccccc1)Nc1ccc(NC(=O)c2ccccc2)c(Cl)c1`, which “activity (protection from FP59)” value is on record?
A: -1.32%

Q: For `CC(=O)c1ccc(OCCCCOc2ccc(C(C)=O)cc2)cc1`, which “activity (protection from FP59)” value is on record?
A: -1.4%

Q: Which “activity (protection from FP59)” value does the source give for `C=CC1=C(C(=O)O)N2C(=O)[C@@H](NC(=O)/C(=N\O)c3csc(N)n3)[C@H]2SC1` (stereo in doubt) here?
A: -1.16%

Q: With `O=C(Cc1n[nH]c(=O)c2ccccc12)Nc1cccc(S(=O)(=O)N2CCCCCC2)c1` as the molecule, how does the “activity (protection from FP59)” value read?
A: 0.793%

Q: Which “activity (protection from FP59)” value does the source give for `CCS(=O)c1scc(-c2ccc(Cl)cc2)c1C#N` (centres undefined) here?
A: -1.16%

Q: With `Cn1c(=O)c2c(ncn2CCO)n(C)c1=O` as the molecule, how does the “activity (protection from FP59)” value read?
A: -0.875%

Q: For `C=CC[n+]1c(/C=C/c2ccc(OC(C)=O)c(OC)c2)ccc2ccccc21`, which “activity (protection from FP59)” value is on record?
A: -1.44%

Q: For `CSCC[C@H](NC(=O)[C@H](Cc1ccccc1)n1c(=O)[nH]c2ccccc2c1=O)C(=O)N1CCC[C@H]1C(=O)O`, which “activity (protection from FP59)” value is on record?
A: -1.3%

Q: With `Cc1[nH]c2ccc(C(=O)OC(C)C(=O)NC3CCCCC3C)cc2c1C` (centres undefined) as the molecule, how does the “activity (protection from FP59)” value read?
A: -0.383%

Q: Which “activity (protection from FP59)” value does the source give for `Cc1cc(-c2ccccc2)nc(N/N=C/c2ccc(N(C)C)cc2)n1` here?
A: -1.45%

Q: With `O=C(NCC1CCCO1)c1c(O)c2cccc3c2n(c1=O)CCC3` (centres undefined) as the molecule, how does the “activity (protection from FP59)” value read?
A: -0.908%

Q: With `Cc1ccc(/C=C/C(=O)O)cc1S(=O)(=O)N1CCc2ccccc21` as the molecule, how does the “activity (protection from FP59)” value read?
A: -1.58%

Q: With `CC(C)C(=O)Nc1nnc(SCc2cccc(F)c2)s1` as the molecule, how does the “activity (protection from FP59)” value read?
A: -1.27%

Q: For `COc1ccc(C2=NOC(CNC(N)=S)C2)cc1` (centres undefined), which “activity (protection from FP59)” value is on record?
A: -1.38%

Q: For `COc1ccccc1NC(=O)Cn1nnc(-c2ccccc2NC(=O)c2cc3ccccc3oc2=O)n1`, which “activity (protection from FP59)” value is on record?
A: -1.55%

Q: For `COC(=O)c1ccc(N2CCN(c3ccccc3)CC2)c(NC(=O)C2CC2)c1`, which “activity (protection from FP59)” value is on record?
A: -1.64%

Q: For `O=C(CCc1ccccc1)NNC(=O)c1cccc(F)c1`, which “activity (protection from FP59)” value is on record?
A: -1.48%

Q: With `CC(=O)Oc1ccccc1C(=O)Nc1ccccc1C(=O)N1CCCC1` as the molecule, how does the “activity (protection from FP59)” value read?
A: -1.41%

Q: With `O=C(OCC(=O)N1CCOCC1)c1c(Cl)ccc(Cl)c1Cl` as the molecule, how does the “activity (protection from FP59)” value read?
A: -1.43%

Q: With `Cc1ccc(-c2nc(CS(=O)(=O)CC(=O)NCc3cccc(F)c3)c(C)o2)cc1` as the molecule, how does the “activity (protection from FP59)” value read?
A: -1.37%

Q: With `NC(=O)CC(NC(=O)Cc1cccc2ccccc12)c1ccc(N2CCC(Cc3ccccc3)CC2)c([N+](=O)[O-])c1` (centres undefined) as the molecule, how does the “activity (protection from FP59)” value read?
A: -1.17%

Q: With `Cc1ccc(S(=O)(=O)N2CCC(C(=O)OC(C)C(=O)NC3CCCCC3C)CC2)cc1` (centres undefined) as the molecule, how does the “activity (protection from FP59)” value read?
A: -0.445%

Q: For `CCCc1nn2c(=O)cc(CSCC(=O)Nc3ccccc3)nc2s1`, which “activity (protection from FP59)” value is on record?
A: -1.23%

Q: Which “activity (protection from FP59)” value does the source give for `CCC1(C)NC(=O)N(CC(=O)Nc2sc3c(c2C(N)=O)CCC3)C1=O` (centres undefined) here?
A: -0.768%

Q: With `O=C(c1cc2cc([N+](=O)[O-])ccc2s1)N1CCOCC1` as the molecule, how does the “activity (protection from FP59)” value read?
A: -1.5%

Q: For `Cc1ccc(S(=O)(=O)NNC(=O)c2ccc(F)cc2)cc1`, which “activity (protection from FP59)” value is on record?
A: -1.31%

Q: For `Cc1c([N+](=O)[O-])c2ccc(O)cc2n1-c1ccccc1`, which “activity (protection from FP59)” value is on record?
A: -1.23%

Q: For `O=C(COc1ncnc2sccc12)Nc1cccc(S(=O)(=O)N2CCCC2)c1`, which “activity (protection from FP59)” value is on record?
A: -1.04%

Q: Which “activity (protection from FP59)” value does the source give for `Cc1ccccc1NC(=O)N1CCN(c2ncccn2)CC1` here?
A: -1.2%

Q: With `COc1cccc(NC(=O)N2C3CCCC2CC(NC(C)=O)C3)c1` (centres undefined) as the molecule, how does the “activity (protection from FP59)” value read?
A: -0.276%

Q: With `COC(=O)CCSCC(=O)N1N=C(c2ccc(OC)cc2)CC1c1cccc(OC)c1OC` (centres undefined) as the molecule, how does the “activity (protection from FP59)” value read?
A: -1.4%

Q: With `Cc1ccc(NC(=S)N2CCN(Cc3ccc4c(c3)OCO4)CC2)c(C)c1` as the molecule, how does the “activity (protection from FP59)” value read?
A: -1.41%

Q: Which Potency does the source give for `S=C(Nc1ccccc1Cl)N1CCCC(c2ccccc2)=N1` here?
A: 23.3 µM (active)

Q: With `Cc1ccnc(NC(=O)CCNS(=O)(=O)c2ccc(C)c(C)c2)c1` as the molecule, how does the “activity (protection from FP59)” value read?
A: -1.33%

Q: For `Cc1ccc(-n2cccc2C(=O)NS(=O)(=O)c2ccc(C)cc2)cc1`, which “activity (protection from FP59)” value is on record?
A: -1.27%

Q: For `CC1CC(C)(C)Nc2ccc(N=O)cc21` (centres undefined), which “activity (protection from FP59)” value is on record?
A: -1.58%
